VCAM1 TNFa pot: TNF alpha stimulated VCAM1 expression potentiation. HUVEC TNFa-stimulated VCAM-1 immunofluorescence, high-content imaging; scaled per plate to unstimulated/TNFa-only wells. activation, % at 2 µM. hit rate 0.19% among 93,000;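 active = activation above the screen mean plus 3 SD, with well images confirming the hit on visual review, cut at about 28% in these data, passing the limit was not always enough; inconclusive = activation above that limit but images do not confirm it; inactive = activation not above that limit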;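 also: signal is the number of cytoplasmic VCAM-1 stained grains per positive cell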
VCAM1 pot conf: enhancers of VCAM1 induction in HUVEC – imaging, triplicate retest, confirmation. activation, % at 2 µM. 230 tested, under 10 active. HUVEC TNFa-stimulated VCAM-1 immunofluorescence imaging. shares compounds with VCAM1 TNFa pot;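 active = activation above 30% in triplicate retests at 2 µM, then confirmed by visual review of the well images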;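 also: scaled per plate between unstimulated and TNFa-stimulated DMSO control wells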
* marks the source's active call; other numbers are inactive results; ? = inconclusive. Shown is part of a subset that was picked to be rich in hits.

SMILES	VCAM1 TNFa pot	others
O=c1c2cnn(-c3ccccc3)c2ncn1/N=C/c1ccncc1	0.2
NCCN1CCN(CCN)CC1	-94.4
CCCSC1=C(C#N)C(c2cccnc2)C(C(=O)OCC)=C(c2ccccc2)N1 (stereo unspecified)	18.1
Cc1ccc(SCc2nc(-c3cccnc3)no2)cc1	-50.6
CSC1=C(C#N)C(c2ccc(C)s2)CC(=O)N1 (stereo unspecified)	-0.2
CCOC(=O)Cn1c(C)nc2ccccc21	-6.1
COc1cccc(C2C(C(C)=O)=C(O)C(=O)N2CCc2c[nH]c3ccccc23)c1 (stereo unspecified)	-1.9
CC1=C(C(=O)OCc2ccccc2)C(c2ccoc2)C(C#N)=C(N)O1 (stereo unspecified)	-3.9
COC(=O)C(C)Sc1nnc(-c2ccncc2)o1 (stereo unspecified)	-19.3
Cc1ccc(N2CCN(C(=O)N3CCCC3)CC2)cc1C	-0.2
CC(C)CCNC(=O)CSc1nnc(-c2ccc(S(=O)(=O)N3CCCC3)cc2)n1C	7.2
O=C(NC(C(=O)c1ccccc1)n1ccc(=O)[nH]c1=O)c1ccccc1 (stereo unspecified)	-27.2
Cc1cccc(C)c1NS(=O)(=O)c1ccc(F)cc1	-0.2
COc1ccccc1C(=O)NCc1ccccc1	21.5
CCOC(=O)c1cc(-c2ccc(OC)cc2F)nc2c1c(C)nn2CCC#N	33.6*	VCAM1 pot conf=-15.1
Cc1nc2ccccc2n1CC(O)COCC1CC=CCC1 (stereo unspecified)	?	VCAM1 pot conf=-13.2
N#Cc1cc(-c2ccccc2)nnc1Oc1ccccc1Cl	-3.4
Clc1cccc(OCCn2cncn2)c1Cl	?	VCAM1 pot conf=-9.8
CCOC(=O)c1cc(C#N)c(N2CCCC2)nc1-c1ccccc1	-7.4
NS(=O)(=O)c1ccc(CCNC(=O)C2CCCCC2)cc1	32.8*	VCAM1 pot conf=-13.1
CC1=C([N+](=O)[O-])C(c2cccc(Br)c2)C2=C(N1)c1ccccc1C2=O (stereo unspecified)	-93.0
CC(=O)/C(=N/Nc1cccc(C)c1)N1CCOCC1	0.9
CCOC(=O)C1C(=O)NC(N2CCCCC2)=NC1c1ccco1 (stereo unspecified)	-97.0
COC(=O)c1nn(-c2ccc(Cl)cc2)c(=O)cc1Sc1ccccn1	6.2
CCOC(=O)C1=NN(c2ccc(Cl)cc2)C(c2ccccc2)CC1=O (stereo unspecified)	-25.6
SMILES	VCAM1 TNFa pot	others
CCN(CC)c1ccc2c(c1)OC(N)=C(C#N)C2c1cccnc1 (stereo unspecified)	-39.1
Cc1ccc(CCN2CC(C(=O)NCCCOC(C)C)CC2=O)cc1 (stereo unspecified)	2.2
COc1ccc(-n2cnnc2SCCC#N)cc1	?	VCAM1 pot conf=-8.3
CCC(C)N1CCCCC1C(=O)Nc1c(C)cc(C)cc1C (stereo unspecified)	17.0
Cc1ccc(C(=O)C(OC(=O)COc2ccccc2C)c2ccccc2)cc1 (stereo unspecified)	-0.2
CCc1ccc2nc(-c3cccc(C)c3)nc(SCC(=O)NCC3CCCO3)c2c1 (stereo unspecified)	-4.2
C=CCC(C=C)S(=O)(=O)c1ccc(C)cc1 (stereo unspecified)	7.2
Cc1ccc(S(=O)(=O)NC(C)C(=O)Nc2ccc(C(N)=O)cc2)cc1 (stereo unspecified)	0.2
NC(=O)c1ccccc1OCCOCCOCCOc1ccccc1C(N)=O	18.4
COCCn1nnnc1CN(CCCN1CCOCC1)Cc1cc2c(C)ccc(C)c2[nH]c1=O	-4.4
Cc1cc(NCCN(C)C)n2nc(-c3cccs3)cc2n1	40.9*	VCAM1 pot conf=-10.3
COc1ccccc1-c1cc2ccccc2[nH]1	9.0
CCNC(=O)C1CC(=O)N(Cc2ccc3c(c2)OCO3)C(=Nc2ccc(OCC)cc2)S1 (stereo unspecified)	-5.2
O=C(/C=C/NNC(=O)c1ccccc1)c1ccc(Br)cc1	-7.9
Cc1nc2sc(C(c3cccc(F)c3)N3CCCC(C)C3)c(O)n2n1 (stereo unspecified)	-1.7
CCC(CC)C(=O)NCCc1ccc(S(N)(=O)=O)cc1	-12.6
Cn1c(Cn2nnc3ccccc32)nnc1SCC(=O)N1CCc2ccccc21	7.4
COC(=O)Cn1cc(C(=O)C2CC2)c2ccccc21	54.3*	VCAM1 pot conf=-11.3
CC(CC(=O)Nc1cc([N+](=O)[O-])ccc1Cl)c1ccccc1 (stereo unspecified)	52.6*	VCAM1 pot conf=-20.6
Cc1ccc(C(=O)Nc2c(-c3cccs3)c(=O)c3ccccc3n2C)cc1	-2.7
CC(C)NC(=O)CSc1nnc(-c2ccc(C(C)(C)C)cc2)n1C	?	VCAM1 pot conf=-15.3
COC(=O)c1ccc(CNC(=O)CSc2nc3sc(C)c(C)c3c(=O)n2C)o1	-25.9
O=C(CN1C(=O)c2ccccc2C1=O)Nc1ccc(-c2nc3ccccc3o2)cc1	28.6
O=C1C/C(=C/NCc2ccccc2)C(=O)N1	25.8
COc1cccc(NC(=O)CSc2nc(N)cc(N)n2)c1	23.0
SMILES	VCAM1 TNFa pot	others
Cc1ccccc1/C(N)=N/OC(=O)/C=C/c1ccccc1	38.0*	VCAM1 pot conf=-12.8
CC(=O)N(Cc1ccccc1)c1ncc2c(n1)c(=O)c(C#N)c1ccccn12	-9.7
COc1ccc(-n2nnnc2SCC(=O)c2cc3ccccc3o2)cc1	3.3
Brc1ccc(NCc2cccc3ccccc23)nc1	31.1*	VCAM1 pot conf=-36.1
CCC(C)(C)n1nnnc1CN1CCC(O)(c2cccc(C(F)(F)F)c2)CC1	-16.0
COc1nn(C(C)C(=O)N2N=C(C(F)F)CC2(O)C(F)F)cc1[N+](=O)[O-] (stereo unspecified)	5.7
CCOC(=O)c1[nH]c2ccc(OC)cc2c1C	-4.2
Cc1cc2n(n1)SC(Nc1cc(Cl)ccc1Cl)N2 (stereo unspecified)	-20.8
NC(=O)C1CCN(C(=O)CCCCCn2c(=O)[nH]c3ccsc3c2=O)CC1	?	VCAM1 pot conf=-6.7
Cc1ccc(-n2nnnc2-c2cnc(-c3cccnc3)nc2C(F)(F)F)cc1	51.5*	VCAM1 pot conf=-9.9
CCOC(=O)C1=C(O)/C(=C/c2cn(CC(=O)N3CCCC3)c3ccccc23)SC1=Nc1ccccc1	-2.1
CCOC(=O)COc1ccc(S(=O)(=O)NCCC2=CCCCC2)cc1	48.1*	VCAM1 pot conf=-6.4
CCCCOc1ccc(NC(=O)CSc2nnnn2C)cc1	2.2
CC(C)Cn1c(SCC(=O)NC(=O)NC2CCCC2)nc2ccccc21	-7.9
CCn1c(CCNC(=O)c2cccs2)nnc1SCC(=O)Nc1nc(-c2ccccc2)cs1	6.1
COc1ccc(C(=S)N2CCN(C)CC2)cc1Br	37.5*	VCAM1 pot conf=-21.5
Cc1oc(-c2ccccc2F)nc1CN1CCC(C(=O)NC2CC2)CC1	8.0
c1ccc(-c2nnc(CSc3nncs3)o2)cc1	-93.2
COC(=O)CSCC(=O)Nc1cc2c(cc1C(C)=O)OCO2	4.4
Cn1c(NC(=O)C2c3ccccc3Oc3ccccc32)cc(=O)n(C)c1=O	-93.6
O=C(N/N=C/C(Cl)=C\c1ccccc1)c1cnccn1	62.9*	VCAM1 pot conf=-17.3
O=C(Cc1ccccc1)Nc1cccc(N2CCCC2)c1	38.3
CN(C)C(=O)Cn1c(SCC(=O)NC2CCCCC2)nc2ccccc21	1.2
CCCCCCNC(=O)CC(c1ccccc1)c1cc(Br)ccc1O (stereo unspecified)	10.0
CC(C)(C)c1ccc(-c2nnc(SCCC#N)n2C2CCCC2)cc1	4.6
CCCCCCc1cc2cc(C(=O)NCc3ccccc3)c(=N)oc2cc1O	51.3*	VCAM1 pot conf=-6.1
O=C(NCCCCCCNC(=O)C1CCCC1)C1CCCC1	19.3
CCOc1ccccc1N1CCN(C(=O)c2cccc(-c3ccc(O)cc3)c2)CC1	-44.4
O=C(NCc1ccccc1)c1ccc(C(=O)N(C2CCCCC2)C2CCCCC2)cc1	1.2

Assay outcomes (PubChem)
